{"source": "PubChem BioAssay (EPA / NIEHS)", "key": {"[1]": {"biological_target": "rat Thyrotropin Releasing Hormone Receptor (TRH), Trhr (gene 25570) (UniProt Q01717)", "sequence (Q01717 whole entry, looked up)": "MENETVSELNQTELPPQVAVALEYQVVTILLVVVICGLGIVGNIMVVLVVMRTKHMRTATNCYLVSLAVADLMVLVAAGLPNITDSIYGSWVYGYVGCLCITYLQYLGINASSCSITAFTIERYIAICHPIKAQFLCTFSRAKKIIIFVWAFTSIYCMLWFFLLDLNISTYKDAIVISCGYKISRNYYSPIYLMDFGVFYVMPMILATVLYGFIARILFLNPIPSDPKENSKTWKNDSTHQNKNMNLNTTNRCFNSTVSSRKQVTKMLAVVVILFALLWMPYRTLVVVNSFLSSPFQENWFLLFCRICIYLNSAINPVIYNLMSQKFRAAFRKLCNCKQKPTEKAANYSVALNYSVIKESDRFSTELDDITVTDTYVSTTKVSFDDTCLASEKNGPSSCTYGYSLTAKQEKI", "test": "NVS_GPCR_rTRH: NovaScreen (NVS) G Protein-Coupled Receptor Assay for rat Thyrotropin Releasing Hormone Receptor (TRH) (AID 2283329);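 further: hit means lower bound tracer signal versus DMSO baseline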", "how_it_was_run": "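Rat forebrain membranes; radioligand displacement at TRH receptor by filter-based scintillation counting, read 4 h after dosing. Duplicate single-point screen at 25 uM, actives rerun in concentration series; loss of signal relative to DMSO.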"}, "[2]": {"biological_target": "rat Neonicotinoid receptor (NNR), Chrna7 (gene 25302) (UniProt Q05941)", "sequence (Q05941 whole entry, looked up)": "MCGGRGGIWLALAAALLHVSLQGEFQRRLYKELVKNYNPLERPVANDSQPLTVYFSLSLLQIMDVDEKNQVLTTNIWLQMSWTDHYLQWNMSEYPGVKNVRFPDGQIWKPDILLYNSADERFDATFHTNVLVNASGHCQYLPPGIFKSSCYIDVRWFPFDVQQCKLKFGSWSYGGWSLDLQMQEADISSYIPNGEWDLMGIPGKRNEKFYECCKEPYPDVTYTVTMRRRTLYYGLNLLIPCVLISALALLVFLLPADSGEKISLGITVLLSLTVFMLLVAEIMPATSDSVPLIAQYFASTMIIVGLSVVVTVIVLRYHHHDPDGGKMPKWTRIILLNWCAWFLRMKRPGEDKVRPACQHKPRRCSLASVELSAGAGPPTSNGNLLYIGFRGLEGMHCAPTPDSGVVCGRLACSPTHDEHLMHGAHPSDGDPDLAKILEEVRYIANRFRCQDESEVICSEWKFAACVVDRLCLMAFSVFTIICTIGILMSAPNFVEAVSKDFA", "test": "NVS_LGIC_rNNR_BungSens: NovaScreen (NVS) Ligand-Gated Ion Channel Assay for rat Neonicotinoid receptor (NNR) (AID 2283315)", "how_it_was_run": "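Radioligand displacement binding on rat cortical membranes, 2.5 h incubation, filtration and scintillation counting. Loss of specific binding fitted relative to DMSO.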"}, "[3]": {"biological_target": "rat Peripheral-type Benzodiazepine Receptor (PBR), Tspo (gene 24230) (UniProt P16257)", "sequence (P16257 whole entry, looked up)": "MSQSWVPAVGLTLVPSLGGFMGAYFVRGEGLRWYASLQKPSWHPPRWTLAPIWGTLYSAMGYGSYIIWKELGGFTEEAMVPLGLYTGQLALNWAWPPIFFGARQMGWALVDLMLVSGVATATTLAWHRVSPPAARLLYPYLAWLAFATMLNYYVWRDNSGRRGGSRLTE", "test": "NVS_MP_rPBR: NovaScreen (NVS) Membrane Protein Assay for rat Peripheral-type Benzodiazepine Receptor (PBR) (AID 2283335)", "how_it_was_run": "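Radioligand displacement, rat kidney membrane prep, 1 h exposure, filter-based scintillation read; DMSO baseline, loss-of-signal scored. Primary screen at 25 uM in duplicate, actives followed up in concentration series.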"}, "[4]": {"biological_target": "human Serotonin, 5-Hydroxytryptamine Receptor 3 (5HT3), HTR3A (gene 3359) (UniProt P46098)", "sequence (P46098 whole entry, looked up)": "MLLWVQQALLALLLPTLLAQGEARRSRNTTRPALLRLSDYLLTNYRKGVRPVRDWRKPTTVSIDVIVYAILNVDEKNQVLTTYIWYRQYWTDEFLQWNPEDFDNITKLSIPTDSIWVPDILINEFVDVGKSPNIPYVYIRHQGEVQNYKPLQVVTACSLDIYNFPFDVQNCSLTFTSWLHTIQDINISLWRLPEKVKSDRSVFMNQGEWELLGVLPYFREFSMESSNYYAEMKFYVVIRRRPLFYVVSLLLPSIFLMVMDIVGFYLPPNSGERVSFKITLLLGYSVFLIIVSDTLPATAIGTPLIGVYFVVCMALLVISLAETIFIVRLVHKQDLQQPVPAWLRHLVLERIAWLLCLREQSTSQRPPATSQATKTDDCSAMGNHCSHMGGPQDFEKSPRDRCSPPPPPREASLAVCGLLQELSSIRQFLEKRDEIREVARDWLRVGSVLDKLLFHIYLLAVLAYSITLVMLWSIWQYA", "test": "NVS_LGIC_h5HT3: NovaScreen (NVS) Ligand-Gated Ion Channel Assay for human Serotonin, 5-Hydroxytryptamine Receptor 3 (5HT3) (AID 2283325)", "how_it_was_run": "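Radioligand displacement binding to human 5-HT3 from HEK293 membranes, read by filter-based scintillation counting after 1 h. Screen at 25 uM in duplicate; chemicals passing threshold were retested in concentration-response up to 50 uM.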"}, "[5]": {"biological_target": "rat Opioid Receptor, Non-selective Binding, Oprm1 (gene 25601) (UniProt P33535)", "sequence (P33535 whole entry, looked up)": "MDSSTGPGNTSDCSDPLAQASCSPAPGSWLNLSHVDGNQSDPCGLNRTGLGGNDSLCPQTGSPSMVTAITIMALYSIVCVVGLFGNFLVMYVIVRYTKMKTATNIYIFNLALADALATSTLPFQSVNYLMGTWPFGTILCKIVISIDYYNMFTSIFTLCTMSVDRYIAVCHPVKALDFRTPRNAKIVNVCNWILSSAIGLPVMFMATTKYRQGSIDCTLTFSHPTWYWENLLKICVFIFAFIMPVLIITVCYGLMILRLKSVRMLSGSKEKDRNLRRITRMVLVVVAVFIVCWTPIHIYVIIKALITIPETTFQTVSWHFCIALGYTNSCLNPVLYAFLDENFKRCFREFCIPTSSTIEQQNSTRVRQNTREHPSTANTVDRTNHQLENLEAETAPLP", "test": "NVS_GPCR_rOpiate_NonSelective: NovaScreen (NVS) G Protein-Coupled Receptor Assay for rat Opioid Receptor, Non-selective Binding (AID 2283318)", "how_it_was_run": "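Rat forebrain membranes, cell-free radioligand binding with filter-based scintillation counting, read 1.5 h after dosing. Primary screen in duplicate at 25 uM; actives retested in concentration series. Loss of signal versus DMSO baseline scored.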"}, "[6]": {"test": "NVS_IC_rCaDHPRCh_L: NovaScreen (NVS) Ion Channel Assay for rat Calcium Channel, Type L, Dihydropyridine Site (CaDHPRCh_L) (AID 2283320)", "how_it_was_run": "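Radioligand binding to dihydropyridine site on rat cortical membranes, filter-based scintillation counting, 1 h after dosing. Screened in duplicate at 25 uM; actives rerun in concentration-response up to 50 uM. Loss of signal versus DMSO baseline.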"}, "[7]": {"biological_target": "Voltage-gated inwardly rectifying potassium channel KCNH2 (Homo sapiens) (UniProt Q12809)", "sequence (Q12809 whole entry, looked up)": "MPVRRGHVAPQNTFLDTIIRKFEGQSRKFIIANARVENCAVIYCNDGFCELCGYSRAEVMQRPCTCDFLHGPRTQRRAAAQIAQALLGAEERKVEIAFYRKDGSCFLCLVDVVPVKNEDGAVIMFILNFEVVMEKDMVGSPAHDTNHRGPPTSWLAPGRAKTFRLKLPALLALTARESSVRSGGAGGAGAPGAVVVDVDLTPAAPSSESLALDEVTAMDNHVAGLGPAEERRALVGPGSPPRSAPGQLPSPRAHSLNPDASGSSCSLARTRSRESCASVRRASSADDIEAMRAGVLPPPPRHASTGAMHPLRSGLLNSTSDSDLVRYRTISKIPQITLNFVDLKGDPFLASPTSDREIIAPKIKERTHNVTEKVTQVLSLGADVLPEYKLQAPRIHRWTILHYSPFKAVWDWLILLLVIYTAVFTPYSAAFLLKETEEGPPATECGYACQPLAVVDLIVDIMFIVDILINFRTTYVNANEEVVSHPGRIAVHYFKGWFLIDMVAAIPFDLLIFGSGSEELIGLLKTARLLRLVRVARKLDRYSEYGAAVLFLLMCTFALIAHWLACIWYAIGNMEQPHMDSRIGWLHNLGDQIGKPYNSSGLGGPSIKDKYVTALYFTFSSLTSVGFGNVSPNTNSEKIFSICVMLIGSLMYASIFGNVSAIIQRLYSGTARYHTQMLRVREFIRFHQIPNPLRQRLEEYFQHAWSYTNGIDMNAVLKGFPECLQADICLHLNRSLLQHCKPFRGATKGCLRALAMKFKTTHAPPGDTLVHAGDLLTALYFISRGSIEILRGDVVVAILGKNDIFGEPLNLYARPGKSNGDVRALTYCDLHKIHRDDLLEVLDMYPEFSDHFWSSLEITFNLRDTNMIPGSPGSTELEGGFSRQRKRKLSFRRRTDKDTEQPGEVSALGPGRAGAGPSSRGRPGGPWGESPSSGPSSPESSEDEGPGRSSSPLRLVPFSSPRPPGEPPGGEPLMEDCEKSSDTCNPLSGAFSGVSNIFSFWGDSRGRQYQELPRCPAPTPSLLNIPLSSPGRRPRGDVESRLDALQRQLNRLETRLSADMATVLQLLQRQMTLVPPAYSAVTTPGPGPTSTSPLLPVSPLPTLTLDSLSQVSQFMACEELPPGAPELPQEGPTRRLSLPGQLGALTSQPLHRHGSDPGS", "test": "NVS_IC_hKhERGCh: NovaScreen (NVS) Ion Channel Assay for human Potassium Channel ERG (KhERGCh) (AID 2283333)", "how_it_was_run": "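Cell-free radioligand competition binding on hERG protein extracted from CHO cells, read by filter-based scintillation counting 0.75 h after dosing. Primary screen at 25 uM in duplicate, actives followed in concentration series. Signal loss fitted versus DMSO.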"}, "[8]": {"test": "NVS_IC_rCaBTZCHL: NovaScreen (NVS) Ion Channel Assay for Calcium Channel, Type L, Benzothiazepine Site (CaBTZCHL) (AID 2283337)", "how_it_was_run": "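Radioligand binding to the benzothiazepine site of L-type Ca channels in rat cortical membranes (cell-free), 1.5 h after dosing; filter-based scintillation counting. Loss of signal relative to DMSO baseline; primary single-concentration screen at 25 uM, actives then run in concentration series.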"}, "[9]": {"biological_target": "rat Glutamate, MK-801 Agonist Site (GluNMDA_MK801), Grin1 (gene 24408) (UniProt P35439)", "test": "NVS_LGIC_rGluNMDA_MK801_Agonist: NovaScreen (NVS) Ligand-Gated Ion Channel Assay for rat Glutamate, MK-801 Agonist Site (GluNMDA_MK801) (AID 2283340)", "how_it_was_run": "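Radioligand binding at MK-801 site in rat forebrain membranes, 1.5 h incubation, filter-based scintillation counting. Initially 25 uM in duplicate; actives then run in concentration-response up to 50 uM, fitted for gain of signal versus DMSO.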"}, "[10]": {"biological_target": "rat Vasopressin 1 Receptor (V1), Avpr1a (gene 25107) (UniProt P30560)", "sequence (P30560 whole entry, looked up)": "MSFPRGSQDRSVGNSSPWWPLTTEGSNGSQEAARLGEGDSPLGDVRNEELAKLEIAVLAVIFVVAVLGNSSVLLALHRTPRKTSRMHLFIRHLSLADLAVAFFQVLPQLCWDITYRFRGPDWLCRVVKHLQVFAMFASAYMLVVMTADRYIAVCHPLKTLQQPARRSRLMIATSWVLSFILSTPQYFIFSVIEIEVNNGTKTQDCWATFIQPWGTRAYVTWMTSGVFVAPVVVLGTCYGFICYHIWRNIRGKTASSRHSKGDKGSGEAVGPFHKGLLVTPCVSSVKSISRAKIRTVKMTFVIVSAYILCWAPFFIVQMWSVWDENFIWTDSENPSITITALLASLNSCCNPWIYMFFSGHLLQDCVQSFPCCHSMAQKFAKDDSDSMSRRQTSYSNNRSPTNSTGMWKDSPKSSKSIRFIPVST", "test": "NVS_GPCR_rV1: NovaScreen (NVS) G Protein-Coupled Receptor Assay for rat Vasopressin 1 Receptor (V1) (AID 2283316)", "how_it_was_run": "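Radioligand binding on rat liver membranes, 1.5 h incubation, filter-based scintillation counting. Single 25 uM screen in duplicate; chemicals meeting threshold (e.g. 30% inhibition) run in concentration-response up to 50 uM.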"}, "[11]": {"biological_target": "human Constitutive Androstane Receptor (CAR), NR1I3 (gene 9970) (UniProt Q14994)", "sequence (Q14994 whole entry, looked up)": "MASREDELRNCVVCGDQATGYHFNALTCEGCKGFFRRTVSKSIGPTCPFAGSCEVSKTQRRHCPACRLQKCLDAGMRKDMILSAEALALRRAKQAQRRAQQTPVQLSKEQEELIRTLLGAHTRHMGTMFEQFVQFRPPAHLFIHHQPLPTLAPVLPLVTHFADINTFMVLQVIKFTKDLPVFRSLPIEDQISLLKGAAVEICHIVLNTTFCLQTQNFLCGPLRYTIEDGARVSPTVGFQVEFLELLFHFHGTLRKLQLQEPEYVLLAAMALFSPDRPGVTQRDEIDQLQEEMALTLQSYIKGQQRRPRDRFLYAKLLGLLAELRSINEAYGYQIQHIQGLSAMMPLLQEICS", "test": "NVS_NR_hCAR_Agonist: NovaScreen (NVS) Nuclear Receptor Binding Assay for human Constitutive Androstane Receptor Agonism (CAR) (AID 2283328)", "how_it_was_run": "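Cell-free TR-FRET binding readout with extracted human CAR protein, read 1 h after dosing. Gain of signal fitted against DMSO baseline. Single-concentration duplicates at 25 uM, then concentration-response up to 50 uM for actives.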"}, "[12]": {"biological_target": "rat Gamma-Aminobutyric Acid Type A Receptor, Non-Selective (GABAR-NonSelective), Gabra1 (gene 29705) (UniProt P62813)", "sequence (P62813 whole entry, looked up)": "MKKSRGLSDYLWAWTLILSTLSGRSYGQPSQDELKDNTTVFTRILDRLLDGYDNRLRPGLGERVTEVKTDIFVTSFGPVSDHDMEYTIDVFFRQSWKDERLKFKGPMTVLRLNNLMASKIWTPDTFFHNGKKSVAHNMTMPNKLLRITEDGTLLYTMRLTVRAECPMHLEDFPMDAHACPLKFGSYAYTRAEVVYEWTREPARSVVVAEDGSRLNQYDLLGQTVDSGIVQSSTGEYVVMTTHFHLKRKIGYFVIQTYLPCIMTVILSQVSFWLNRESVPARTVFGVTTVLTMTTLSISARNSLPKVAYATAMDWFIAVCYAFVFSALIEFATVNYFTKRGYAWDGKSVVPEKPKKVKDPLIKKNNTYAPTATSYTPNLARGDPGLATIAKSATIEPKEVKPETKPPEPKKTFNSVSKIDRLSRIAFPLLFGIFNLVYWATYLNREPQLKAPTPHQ", "test": "NVS_LGIC_rGABAR_NonSelective: NovaScreen (NVS) Ligand-Gated Ion Channel Assay for rat Gamma-Aminobutyric Acid Type A Receptor, Non-Selective (GABAR-NonSelective) (AID 2283326)", "how_it_was_run": "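Radioligand displacement on rat whole-brain extract, 1 h, filter scintillation readout; signal loss fitted versus DMSO. Primary screen in duplicate at 25 uM; hits (e.g. ≥30% inhibition) retested in concentration-response up to 50 uM.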"}, "NCBI gene 24521": {"tested_on": "NCBI gene 24521", "test": "NVS_IC_rKATPCh: NovaScreen (NVS) Ion Channel Assay for rat Potassium Channel, ATP-Sensitive (KATPCh) (AID 2283319)", "how_it_was_run": "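Rat cortical membranes; radioligand binding at ATP-sensitive K channel site, filter-based scintillation counting 2 h after dosing. Single-point duplicate screen at 25 uM, hits rerun in concentration-response up to 50 uM; loss of signal versus DMSO.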"}, "[13]": {"biological_target": "rat Glutamate, AMPA Site (AMPA), Gria1 (gene 50592) (UniProt P19490)", "test": "NVS_LGIC_rAMPA: NovaScreen (NVS) Ligand-Gated Ion Channel Assay for rat Glutamate, AMPA Site (AMPA) (AID 2283324)", "how_it_was_run": "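Rat forebrain membranes; radioligand binding read 1 h after dosing by filtration and scintillation counting. Duplicate single-point screen at 25 uM, then concentration-response to 50 uM for threshold hits (e.g. 30% inhibition); loss of signal vs DMSO.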"}, "[14]": {"biological_target": "bovine Gamma-Aminobutyric Acid Type A Receptor Agonist (GABAR Agonist), GABRA1 (gene 780973) (UniProt P08219)", "sequence (P08219 whole entry, looked up)": "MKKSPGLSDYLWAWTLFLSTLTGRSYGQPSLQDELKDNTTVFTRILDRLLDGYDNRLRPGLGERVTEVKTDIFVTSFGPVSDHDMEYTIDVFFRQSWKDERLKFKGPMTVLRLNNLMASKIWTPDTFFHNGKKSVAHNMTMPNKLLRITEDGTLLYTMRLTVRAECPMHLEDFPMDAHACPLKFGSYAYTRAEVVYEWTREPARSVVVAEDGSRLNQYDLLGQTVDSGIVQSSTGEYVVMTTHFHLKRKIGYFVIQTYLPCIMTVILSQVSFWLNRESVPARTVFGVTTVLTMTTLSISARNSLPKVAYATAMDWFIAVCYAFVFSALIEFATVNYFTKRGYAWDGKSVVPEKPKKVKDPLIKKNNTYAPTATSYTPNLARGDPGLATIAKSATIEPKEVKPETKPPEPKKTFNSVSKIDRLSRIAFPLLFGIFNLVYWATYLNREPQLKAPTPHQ", "test": "NVS_LGIC_bGABAR_Agonist: NovaScreen (NVS) Ligand-Gated Ion Channel Assay for bovine Gamma-Aminobutyric Acid Type A Receptor Agonist (GABAR Agonist) (AID 2283338)", "how_it_was_run": "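Radioligand binding to bovine cerebellar membranes in agonist format, read by filter-based scintillation counting after 1 h. Primary screen in duplicate at 25 uM, with actives followed in concentration series. Gain of signal versus DMSO.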"}, "[15]": {"biological_target": "Voltage-dependent N-type calcium channel subunit alpha-1B (Rattus norvegicus) (UniProt Q02294)", "test": "NVS_IC_rCaChN: NovaScreen (NVS) Ion Channel Assay for rat Calcium Channel, Type N (CaChN) (AID 2283317)"}}, "note": "Inconclusive results are not listed. Where a structure was tested more than once in an assay, its records may differ in their call. Calls of active or inactive are those of the source. How the source made its calls: active means hit-call score of the fitted dose curve at least 0.9, where 1 is the maximum; inconclusive means response in the unintended direction; inactive means score below 0.9."}
{"smiles": "CC(C)C1CCC(Cc2ccc(Cl)cc2)C1(O)Cn1cncn1", "note": "(stereo not given)", "values": [{"measurement": "outcome", "setting": "[1]", "result": "inactive"}]}
{"smiles": "C[C@@H]1C[C@@H]([C@H](O)CC2CC(=O)NC(=O)C2)C(=O)[C@@H](C)C1", "values": [{"measurement": "outcome", "setting": "[2]", "result": "inactive"}, {"measurement": "AC50", "setting": "[3]", "result": "33.3 µM (active)"}, {"measurement": "outcome", "setting": "[3]", "result": "inactive"}]}
{"smiles": "O=C(O)C(F)(F)C(F)(F)C(F)(F)C(F)(F)C(F)(F)C(F)(F)C(F)(F)C(F)(F)C(F)(F)C(F)(F)F", "values": [{"measurement": "outcome", "setting": "[4]", "result": "inactive"}]}
{"smiles": "O=[N+]([O-])c1ccc(O)c([N+](=O)[O-])c1", "values": [{"measurement": "outcome", "setting": "[1]", "result": "inactive"}]}
{"smiles": "CCN1CCC2(CC1)COc1cc3c(cc12)N(C(=O)c1ccc(-c2ccc(-c4nnc(C)o4)cc2C)cc1)CC3", "values": [{"measurement": "AC50", "setting": "[2]", "result": "21.2 µM (active)"}, {"measurement": "outcome", "setting": "[5]", "result": "inactive"}, {"measurement": "AC50", "setting": "[6]", "result": "4.93 µM (active)"}, {"measurement": "outcome", "setting": "[7]", "result": "inactive"}, {"measurement": "AC50", "setting": "[3]", "result": "6.5 µM (active)"}, {"measurement": "AC50", "setting": "[8]", "result": "4.16 µM (active)"}, {"measurement": "AC50", "setting": "[9]", "result": "39.1 µM (active)"}]}
{"smiles": "CC(C)c1cccc(C(C)C)c1O", "values": [{"measurement": "outcome", "setting": "[1]", "result": "inactive"}]}
{"smiles": "C1CCC(NC2CCCCC2)CC1", "values": [{"measurement": "outcome", "setting": "[1]", "result": "inactive"}]}
{"smiles": "ClCC(Cl)CCl", "values": [{"measurement": "outcome", "setting": "[1]", "result": "inactive"}]}
{"smiles": "O=C(O)C(Cl)(Cl)Cl", "values": [{"measurement": "AC50", "setting": "[10]", "result": "1.6 µM (active)"}, {"measurement": "outcome", "setting": "[7]", "result": "inactive"}]}
{"smiles": "Cc1ccccc1C(=O)Nc1cccc(OC(C)C)c1", "values": [{"measurement": "outcome", "setting": "[1]", "result": "inactive"}, {"measurement": "AC50", "setting": "[3]", "result": "1.13 µM (active)"}]}
{"smiles": "O=C1C2(Cl)C3(Cl)C4(Cl)C(Cl)(Cl)C5(Cl)C3(Cl)C1(Cl)C5(Cl)C24Cl", "note": "(stereo not given)", "values": [{"measurement": "outcome", "setting": "[11]", "result": "inactive"}, {"measurement": "outcome", "setting": "[3]", "result": "inactive"}]}
{"smiles": "CCOP(=S)(OCC)Oc1nc(Cl)c(Cl)cc1Cl", "values": [{"measurement": "AC50", "setting": "[12]", "result": "9.12 µM (active)"}, {"measurement": "outcome", "setting": "[11]", "result": "inactive"}]}
{"smiles": "C=C(C)C(=O)[O][Sn]([CH2]CCC)([CH2]CCC)[CH2]CCC", "values": [{"measurement": "AC50", "setting": "[5]", "result": "4.13 µM (active)"}, {"measurement": "outcome", "setting": "NCBI gene 24521", "result": "inactive"}, {"measurement": "AC50", "setting": "[6]", "result": "12.3 µM (active)"}, {"measurement": "AC50", "setting": "[13]", "result": "25 µM (active)"}, {"measurement": "AC50", "setting": "[1]", "result": "20.3 µM (active)"}, {"measurement": "outcome", "setting": "[7]", "result": "inactive"}, {"measurement": "AC50", "setting": "[8]", "result": "12.8 µM (active)"}, {"measurement": "outcome", "setting": "[14]", "result": "inactive"}]}
{"smiles": "O=c1[nH]c(=O)[nH]c(=O)[nH]1", "values": [{"measurement": "outcome", "setting": "[15]", "result": "inactive"}, {"measurement": "outcome", "setting": "[5]", "result": "inactive"}, {"measurement": "outcome", "setting": "[1]", "result": "inactive"}]}
